Data on eleven compounds can be found in ChEMBL document CHEMBL3988442, “University of Dundee, Small-Polar-MMV Screening Library” (2021).

What all share (design): scale not given: direction of the effect not stated beside the values
Test [1] has as its target Protein translocase subunit SecA (Escherichia coli (strain K12)) (UniProt P10408). Briefly: Assay to Identify E. coli SecA ATPase Inhibitors. Particulars: 30 µM. It counts as functional.
Test [2] concerns the target T1, Ubiquitin-activating enzyme e1, putative (Leishmania donovani (strain BPK282A1)) (UniProt E9BSI1).
T1 sequence (whole entry): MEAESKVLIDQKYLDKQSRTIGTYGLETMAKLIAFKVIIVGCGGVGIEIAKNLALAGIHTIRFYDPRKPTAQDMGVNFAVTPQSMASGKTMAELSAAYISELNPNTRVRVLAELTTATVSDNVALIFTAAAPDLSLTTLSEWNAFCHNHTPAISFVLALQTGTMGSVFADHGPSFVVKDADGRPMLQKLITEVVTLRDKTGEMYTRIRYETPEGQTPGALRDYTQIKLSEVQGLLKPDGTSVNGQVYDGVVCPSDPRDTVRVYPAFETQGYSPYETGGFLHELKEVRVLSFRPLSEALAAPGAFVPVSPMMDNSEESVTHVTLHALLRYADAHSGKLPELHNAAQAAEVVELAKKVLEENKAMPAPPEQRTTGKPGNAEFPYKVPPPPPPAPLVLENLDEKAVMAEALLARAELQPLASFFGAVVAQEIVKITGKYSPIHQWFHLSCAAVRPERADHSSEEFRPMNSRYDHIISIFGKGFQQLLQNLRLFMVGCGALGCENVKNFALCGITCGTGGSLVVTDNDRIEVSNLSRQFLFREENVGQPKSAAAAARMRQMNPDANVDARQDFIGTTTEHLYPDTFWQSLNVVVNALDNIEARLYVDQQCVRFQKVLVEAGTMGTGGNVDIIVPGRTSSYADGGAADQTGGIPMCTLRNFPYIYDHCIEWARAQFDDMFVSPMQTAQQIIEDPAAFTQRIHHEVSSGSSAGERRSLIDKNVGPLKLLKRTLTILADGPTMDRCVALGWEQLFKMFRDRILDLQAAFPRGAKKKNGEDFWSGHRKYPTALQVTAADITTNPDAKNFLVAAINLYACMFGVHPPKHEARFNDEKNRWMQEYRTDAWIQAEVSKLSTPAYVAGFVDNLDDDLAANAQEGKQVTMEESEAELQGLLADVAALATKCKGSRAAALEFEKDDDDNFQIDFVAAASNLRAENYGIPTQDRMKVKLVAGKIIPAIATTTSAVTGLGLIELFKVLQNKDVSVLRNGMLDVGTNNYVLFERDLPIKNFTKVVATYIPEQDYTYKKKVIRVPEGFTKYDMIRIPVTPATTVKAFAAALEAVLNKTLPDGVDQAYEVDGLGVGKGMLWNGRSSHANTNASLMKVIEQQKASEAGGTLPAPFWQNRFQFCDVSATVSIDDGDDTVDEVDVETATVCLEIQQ
Briefly: Leishmania donovani Ubiquitin Activating Enzyme (LdE1). Particulars: 30 µM. Format: functional.

For test [3], the target named is AMP-activated protein kinase, AMPK (Homo sapiens) (UniProt P54646+O43741+P54619+Q9UGJ0+Q9Y478+Q13131+Q9UGI9). The test is described as follows: AMP-dependent Kinase enzyme assay. An in vitro enzyme assay that detects ADP turnover that is directly proportional to AMPK activity. This uses naive AMPK that is activated during the assay with MK-8722. It counts as functional. Particulars: 30 µM.

The target in test [4] is Sialic acid-binding Ig-like lectin 9 (Homo sapiens) (UniProt Q9Y336). Briefly: Hs-Siglec9 ALPHAscreen SOP 20170721. Particulars: 10 µM. In general terms: Alpha assays give light when donor and acceptor beads are brought close together.
Chain of Sialic acid-binding Ig-like lectin 9 (Homo sapiens) (Q9Y336 whole entry): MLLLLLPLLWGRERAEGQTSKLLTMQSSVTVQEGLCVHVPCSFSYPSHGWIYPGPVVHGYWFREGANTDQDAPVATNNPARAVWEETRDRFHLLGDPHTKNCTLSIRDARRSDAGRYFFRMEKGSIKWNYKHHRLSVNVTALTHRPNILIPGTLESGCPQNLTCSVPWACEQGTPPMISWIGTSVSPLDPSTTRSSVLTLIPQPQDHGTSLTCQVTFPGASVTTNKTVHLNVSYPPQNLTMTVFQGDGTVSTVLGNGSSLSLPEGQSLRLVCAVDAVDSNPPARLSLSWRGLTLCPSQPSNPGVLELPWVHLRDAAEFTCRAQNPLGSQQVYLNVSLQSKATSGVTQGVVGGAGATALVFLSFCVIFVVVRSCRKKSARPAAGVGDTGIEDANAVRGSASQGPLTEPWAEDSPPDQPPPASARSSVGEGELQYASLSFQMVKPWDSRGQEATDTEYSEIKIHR
A further test concerns Trypanosoma cruzi. Briefly: Trypanosoma cruzi phosphomannomutase and mannose-1-phosphate guanylyltransferase assay. It counts as functional. To be noted: 10 µM.
The target of test [5] is T2, Arginase-2, mitochondrial (Homo sapiens) (UniProt P78540).
T2 sequence (whole entry): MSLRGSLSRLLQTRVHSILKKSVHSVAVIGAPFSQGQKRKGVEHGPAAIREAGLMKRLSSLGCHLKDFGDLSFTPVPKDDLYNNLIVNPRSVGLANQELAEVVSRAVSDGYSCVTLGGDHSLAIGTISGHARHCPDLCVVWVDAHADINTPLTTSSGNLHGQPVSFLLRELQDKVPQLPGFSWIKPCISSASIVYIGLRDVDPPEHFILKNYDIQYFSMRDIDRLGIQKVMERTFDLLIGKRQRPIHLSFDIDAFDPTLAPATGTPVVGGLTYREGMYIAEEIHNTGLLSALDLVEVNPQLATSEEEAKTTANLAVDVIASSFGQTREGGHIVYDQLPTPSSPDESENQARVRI
Briefly: in vitro enzyme assay to detect the production of urea directly proportional to the activity of Arginase II. Also: in the data most compounds retested in dose-response had high values. Format: functional. Particulars: 33.3 µM.

For test [6], the target named is T3, Proteasome subunit beta (Trypanosoma cruzi) (UniProt O96673).
T3 sequence (whole entry): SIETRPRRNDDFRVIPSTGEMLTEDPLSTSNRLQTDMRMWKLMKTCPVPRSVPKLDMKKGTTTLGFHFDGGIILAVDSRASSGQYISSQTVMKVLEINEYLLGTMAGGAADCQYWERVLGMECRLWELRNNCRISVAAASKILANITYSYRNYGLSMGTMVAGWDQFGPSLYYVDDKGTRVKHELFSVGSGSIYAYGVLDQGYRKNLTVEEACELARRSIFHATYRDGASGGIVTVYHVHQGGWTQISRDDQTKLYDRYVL
Briefly: Trypanosoma cruzi proteasome chymotrypsin-like activity (TcProtChymo) assay. Also: in the data most compounds retested in dose-response had high values. Format: functional. To be noted: 9.37 µM.

The species named for another test is Homo sapiens. Briefly: To identify inhibition of the IFN signalling (Jak-Stat) pathway via expression of an eGFP reporter gene under the control of an IFN-stimulated response element (ISRE) containing MxA promoter. It counts as functional. To be noted: 30 µM. (In a reporter assay the amount or activity of a reporter protein is the signal.)
Test [7] deals with T4, Tyrosyl-tRNA synthetase, putative (Trypanosoma cruzi (strain CL Brener)) (UniProt Q4DSP6).
T4 sequence (whole entry): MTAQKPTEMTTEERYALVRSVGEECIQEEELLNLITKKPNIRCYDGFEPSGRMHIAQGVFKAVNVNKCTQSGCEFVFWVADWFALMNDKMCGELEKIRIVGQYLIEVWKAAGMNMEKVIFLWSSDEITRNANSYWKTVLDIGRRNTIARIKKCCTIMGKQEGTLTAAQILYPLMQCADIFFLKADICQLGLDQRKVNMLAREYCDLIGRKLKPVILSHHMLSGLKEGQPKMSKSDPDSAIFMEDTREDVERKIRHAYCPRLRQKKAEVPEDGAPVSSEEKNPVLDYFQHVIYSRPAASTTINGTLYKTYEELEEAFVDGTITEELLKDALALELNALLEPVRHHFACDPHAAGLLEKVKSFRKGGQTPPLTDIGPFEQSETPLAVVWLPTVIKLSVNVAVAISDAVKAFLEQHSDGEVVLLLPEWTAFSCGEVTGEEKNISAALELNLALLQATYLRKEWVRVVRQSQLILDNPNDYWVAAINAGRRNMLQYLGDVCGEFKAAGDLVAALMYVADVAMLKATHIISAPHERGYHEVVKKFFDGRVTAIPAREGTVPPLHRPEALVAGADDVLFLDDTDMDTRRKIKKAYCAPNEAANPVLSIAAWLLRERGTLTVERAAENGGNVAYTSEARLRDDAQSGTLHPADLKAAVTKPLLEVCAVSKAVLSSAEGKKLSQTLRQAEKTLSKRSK
The test is described as follows: Trypanosoma cruzi tyrosyl tRNA synthetase (TcYRS) _High Tyrosine SOP. Also: in the data most compounds retested in dose-response had high values. It counts as functional. Particulars: 30 µM.

Test [8] concerns the target T4, Tyrosyl-tRNA synthetase, putative (Trypanosoma cruzi (strain CL Brener)). The test is described as follows: Trypanosoma cruzi tyrosyl tRNA synthetase (TcYRS) SOP. Format: functional. To be noted: 30 µM.
Test [9] has as its target Chromo domain-containing protein 1 (Saccharomyces cerevisiae (strain ATCC 204508 / S288c) (Baker's yeast)) (UniProt P32657). Briefly: ScCHD-1 Enzyme Inhibition Assay. Also: in the data most compounds retested in dose-response had high values. It counts as functional. Particulars: 30 µM.

For some of these results: Measured potencies and affinities stand elsewhere.

Chain of Protein translocase subunit SecA (Escherichia coli (strain K12)) (P10408 whole entry): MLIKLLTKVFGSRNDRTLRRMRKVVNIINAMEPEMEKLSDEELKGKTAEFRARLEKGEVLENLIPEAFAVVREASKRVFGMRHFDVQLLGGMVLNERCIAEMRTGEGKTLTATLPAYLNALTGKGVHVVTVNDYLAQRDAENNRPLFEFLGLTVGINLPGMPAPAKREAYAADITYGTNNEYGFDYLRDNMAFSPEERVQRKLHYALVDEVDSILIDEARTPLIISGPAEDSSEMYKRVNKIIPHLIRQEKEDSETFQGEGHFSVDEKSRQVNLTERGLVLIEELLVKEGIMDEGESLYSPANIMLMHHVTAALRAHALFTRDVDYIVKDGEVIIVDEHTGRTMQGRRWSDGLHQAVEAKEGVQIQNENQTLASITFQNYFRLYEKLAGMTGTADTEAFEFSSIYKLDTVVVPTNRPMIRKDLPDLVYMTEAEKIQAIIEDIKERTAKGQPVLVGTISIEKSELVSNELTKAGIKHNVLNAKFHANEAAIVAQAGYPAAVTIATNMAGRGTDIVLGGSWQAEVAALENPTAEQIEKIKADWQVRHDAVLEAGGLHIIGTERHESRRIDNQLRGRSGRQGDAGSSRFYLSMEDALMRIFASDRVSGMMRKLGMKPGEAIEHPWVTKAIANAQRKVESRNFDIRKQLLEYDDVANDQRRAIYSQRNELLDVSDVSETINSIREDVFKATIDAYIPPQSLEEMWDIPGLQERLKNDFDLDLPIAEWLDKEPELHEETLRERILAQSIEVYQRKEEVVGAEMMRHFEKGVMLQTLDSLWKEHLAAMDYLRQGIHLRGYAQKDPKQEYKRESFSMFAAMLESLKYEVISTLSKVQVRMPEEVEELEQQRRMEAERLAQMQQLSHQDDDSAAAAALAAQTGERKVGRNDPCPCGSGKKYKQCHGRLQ
Chain of Chromo domain-containing protein 1 (Saccharomyces cerevisiae (strain ATCC 204508 / S288c) (Baker's yeast)) (P32657 whole entry, the tested form may be a part): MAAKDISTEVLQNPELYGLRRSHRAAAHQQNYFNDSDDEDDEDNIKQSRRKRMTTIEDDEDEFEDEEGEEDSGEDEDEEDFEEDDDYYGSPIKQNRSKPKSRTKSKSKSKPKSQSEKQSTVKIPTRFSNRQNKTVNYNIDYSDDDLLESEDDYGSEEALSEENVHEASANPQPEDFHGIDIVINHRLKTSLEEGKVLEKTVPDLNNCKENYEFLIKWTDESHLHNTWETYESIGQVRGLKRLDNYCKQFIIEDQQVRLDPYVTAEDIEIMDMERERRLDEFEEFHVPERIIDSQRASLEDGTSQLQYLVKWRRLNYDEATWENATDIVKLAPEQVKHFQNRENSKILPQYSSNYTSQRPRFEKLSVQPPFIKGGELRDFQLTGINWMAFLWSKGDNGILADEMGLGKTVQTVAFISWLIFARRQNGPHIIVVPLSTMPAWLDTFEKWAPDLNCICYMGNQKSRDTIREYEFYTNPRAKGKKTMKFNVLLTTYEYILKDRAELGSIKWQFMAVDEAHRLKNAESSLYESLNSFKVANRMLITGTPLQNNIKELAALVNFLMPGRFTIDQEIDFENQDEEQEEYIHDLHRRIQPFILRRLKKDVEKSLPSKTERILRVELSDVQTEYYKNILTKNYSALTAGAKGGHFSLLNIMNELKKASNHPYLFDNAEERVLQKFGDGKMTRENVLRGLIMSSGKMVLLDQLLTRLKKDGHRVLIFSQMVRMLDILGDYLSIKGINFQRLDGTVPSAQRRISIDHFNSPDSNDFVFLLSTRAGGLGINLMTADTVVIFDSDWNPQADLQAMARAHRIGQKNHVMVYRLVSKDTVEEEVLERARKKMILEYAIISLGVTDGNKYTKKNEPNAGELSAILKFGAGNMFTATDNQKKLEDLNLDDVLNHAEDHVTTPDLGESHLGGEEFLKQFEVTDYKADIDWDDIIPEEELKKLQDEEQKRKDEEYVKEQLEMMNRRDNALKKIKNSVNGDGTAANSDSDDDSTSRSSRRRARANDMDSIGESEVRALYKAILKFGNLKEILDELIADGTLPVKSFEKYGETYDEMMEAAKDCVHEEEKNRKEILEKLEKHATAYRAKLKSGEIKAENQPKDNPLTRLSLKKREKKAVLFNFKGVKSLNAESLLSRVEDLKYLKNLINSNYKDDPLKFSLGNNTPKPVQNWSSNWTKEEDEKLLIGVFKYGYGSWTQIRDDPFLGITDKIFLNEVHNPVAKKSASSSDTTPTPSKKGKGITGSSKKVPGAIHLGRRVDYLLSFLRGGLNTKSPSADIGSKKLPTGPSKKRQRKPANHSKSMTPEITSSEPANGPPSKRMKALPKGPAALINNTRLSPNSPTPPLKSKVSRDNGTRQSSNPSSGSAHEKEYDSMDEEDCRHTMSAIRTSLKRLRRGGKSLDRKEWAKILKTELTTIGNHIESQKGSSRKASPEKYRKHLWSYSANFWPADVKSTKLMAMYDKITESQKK

Regarding `Cc1cc(C)n(C2CN(CC(=O)NCC(C)(C)N3CCOCC3)C2)n1`, the Percent Effect in test [1] was -1.83%; in test [2], 8.86%; in test [3], 2.81%; in [4], 2.3%; in the test with Trypanosoma cruzi, -1.13%; in test [5] it was -0.645%. Besides, the Percent Effect in test [6] was 8.92%; in the test filed under Homo sapiens it was 20.1%; in [7], 5.21%; in [8], 15.2%; in [9] it was -7.96%.

With `C[C@@H]1CN(C(=O)c2cnc(C3CC3)nc2)CC[C@@]1(O)C1CCOCC1`, the Percent Effect in [1] was -3.43%; in [2], 10.8%; in test [3], -4.34%; in test [4], 21.6%; with Trypanosoma cruzi it was 4.44%; in test [5] it was -8.57%. For the same compound, the Percent Effect in test [6] is 6.55%; in the test listed under Homo sapiens it was -5.6%; in test [7], 4.76%; in test [8], 9.76%; in [9], -5.75%.

Take `C1CCCN(c2nc(C3CC3)ns2)CC1`: the Percent Effect in test [1] is -7.97%; in test [2], -5.48%; in test [3] it was -19.9%; in [4], 6.34%; in the test with Trypanosoma cruzi, -4.31%; in test [5], -2.27%. Moreover, the Percent Effect in test [6] was 12.2%; in the test listed under Homo sapiens it was 30.1%; in test [7], -4.3%; in test [8], -10%; in [9], -3.08%.

On to `CN(CCCOc1ccccc1)C(=O)CN1CCc2cncnc2C1`, for which the Percent Effect in test [1] is -1.71%; in test [2], 26.3%; in test [3], -41.1%; in [4] it was 4.54%; with Trypanosoma cruzi it was 9.24%; in [5] it was -0.719%. Moreover, the Percent Effect in test [6] is 10.6%; in the test listed under Homo sapiens, -5.43%; in test [7], 30.1%; in test [8] it was 38.3%; in test [9] it was -11.5%.

As for `CN1CCOC(CNCCc2ccccn2)C1` (stereo unspecified), the Percent Effect in test [1] is -2.22%; in [2], 20.2%; in test [3], -8.39%; in [4], -6.71%; with Trypanosoma cruzi, -3.31%; in [5], 5.7%. The Percent Effect is 5.32% in test [6]; 16.5% in the test filed under Homo sapiens; 8.37% in [7]; 16.5% in test [8]; -2.67% in [9].

For the compound `CC1c2ncc(CN3CCN(C)CC3)n2CCN1CC1CC1` (stereo unspecified), the Percent Effect in test [1] was -1.8%; in [2], 18.7%; in [3], -6.67%; in test [4], 5.11%; with Trypanosoma cruzi it was 5.99%; in test [5] it was -54.7%. Further, the Percent Effect is 6.33% in [6]; -3.72% in the test listed under Homo sapiens; 6.25% in test [7]; 17.5% in test [8]; -8.05% in test [9].

As to `COCCCN1CCCN(C(C)c2nc(C3CC3)no2)CC1` (stereo unspecified), the Percent Effect in [1] was -1.91%; in test [2] it was 8.11%; in [3] it was -3.11%; in test [4] it was 15.8%; with Trypanosoma cruzi it was 4.74%; in test [5], -13.5%. For the same compound, the Percent Effect is 6.46% in test [6]; -3.07% in the test listed under Homo sapiens; 4.95% in test [7]; 15.8% in [8]; -1.39% in [9].

As to `CCC(=O)N1CCC(c2nc3ccc(NC(C)C)cn3n2)CC1`, the Percent Effect is -5.82% in test [1]; -5.41% in test [2]; -88.4% in [3]; 0.275% in test [4]; -1.56% with Trypanosoma cruzi; -0.833% in [5]. The Percent Effect is 1.44% in test [6]; -2.11% in the test listed under Homo sapiens; 1.98% in test [7]; 1.22% in test [8]; -4.18% in test [9].

For the compound `Cc1cc(C2CCCN(C(=O)c3cnccn3)C2)ccn1` (stereo unspecified), the Percent Effect was 2.59% in test [1]; 6.76% in [2]; 5.06% in [3]; 0.392% in test [4]; -5.93% in the test with Trypanosoma cruzi; 0.232% in test [5]. Besides, the Percent Effect in [6] worked out at 8.27%; in the test listed under Homo sapiens it was 12.6%; in [7], 2.15%; in test [8] it was 3.9%; in [9], 6.76%.

With `Cc1oc(C)c(C(=O)NCc2ccccc2S(=O)(=O)N(C)C)c1C`, the Percent Effect was -1.39% in test [1]; 10.5% in test [2]; 8.5% in test [3]; 1.67% in [4]; -3.01% with Trypanosoma cruzi; -3.83% in [5]. The Percent Effect was 8.19% in test [6]; 2.68% in the test listed under Homo sapiens; 1.47% in test [7]; 7.32% in test [8]; -5.82% in test [9].

As for `Cc1ccoc1C(=O)N1CCOCC2(CCN(c3ncccn3)C2)C1` (stereo unspecified), the Percent Effect is -3.09% in [1]; 5.41% in test [2]; -4.43% in [3]; 21.7% in test [4]; 5.57% with Trypanosoma cruzi; 13.2% in [5]. The Percent Effect in test [6] is 9.01%; in the test filed under Homo sapiens, 10.4%; in [7], 7.53%; in test [8] it was 21%; in test [9], -6.03%.
